PubChem BioAssay
“And” between values parts separate entries of the source, which are not always exact repeats. Equal values may be shown once.

Assay: MELAS cybrid and Rieske KO viability enhancers – cell-based, MELAS cybrids, Rieske KO mouse fibroblasts, CellTiter-Glo, primary screen (AID 1508586);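 also: test concentration not given here; z relative to plate mean and SD of compound and empty wells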
Details: Rieske KO mouse fibroblast survival, low glucose, CellTiter-Glo 72 h

Structure (SMILES)	z-score
CCN1CCN(C(=O)N[C@@H](C(=O)N[C@@H]2C(=O)N3C(C(=O)O)=C(CSc4nnnn4C)CS[C@H]23)c2ccc(O)cc2)C(=O)C1=O	-0.0146 and -0.684
C#CCN(C)Cc1ccccc1	-0.334 and 0.464
CC(C)(C)NC(=O)[C@H]1CC[C@H]2[C@@H]3CC[C@H]4NC(=O)C=C[C@]4(C)[C@H]3CC[C@]12C	0.621 and 0.926
CC(=O)O[C@H]1C[C@@H]2CC[C@@H]3[C@H](CC[C@@]4(C)[C@H]3C[C@H]([N+]3(C)CCCCC3)[C@@H]4OC(C)=O)[C@@]2(C)C[C@@H]1N1CCCCC1	-0.264 and -0.536
Nc1ccc(S(N)(=O)=O)cc1	0.662 and -0.707
O=C1C(=O)c2ccccc2C(O)=C1C1CCC(c2ccc(Cl)cc2)CC1 (stereo not drawn)	-0.105 and 0.155 and 0.7
C[C@@](Cc1ccc(O)c(O)c1)(NN)C(=O)O	0.573 and -0.159 and -0.894
C#C[C@]1(O)CC[C@H]2[C@@H]3CCc4cc(O)ccc4[C@H]3CC[C@@]21C	0.428
CN1CCN(CC(=O)N2c3ccccc3C(=O)Nc3cccnc32)CC1	-0.103 and -0.194
COCCc1ccc(OCC(O)CNC(C)C)cc1 (stereo not drawn)	-0.175 and -0.344 and -0.724
CO[C@@]12[C@H](COC(N)=O)C3=C(C(=O)C(C)=C(N)C3=O)N1C[C@@H]1N[C@@H]12	-1.21
CC(=O)O[C@]1(C(C)=O)CC[C@H]2[C@@H]3C=C(Cl)C4=CC(=O)[C@@H]5C[C@@H]5[C@]4(C)[C@H]3CC[C@@]21C	-0.158
CCC(=O)O[C@]1(C(=O)SCF)[C@H](C)C[C@H]2[C@@H]3C[C@H](F)C4=CC(=O)C=C[C@]4(C)[C@@]3(F)[C@@H](O)C[C@@]21C	0.72
CCCCNc1ccc(C(=O)OCCN(C)C)cc1	-0.0172 and -0.0428
O=c1[nH]c(=O)n([C@H]2C[C@H](O)[C@@H](CO)O2)cc1F	1.5 and -0.252
CCCCC1C(=O)N(c2ccccc2)N(c2ccccc2)C1=O	0.0743 and -0.296 and -0.0136
COC(=O)[C@@H]1[C@H]2C[C@H]3c4[nH]c5ccccc5c4CCN3C[C@@H]2CC[C@@H]1O	0.2 and -0.116

Structure (SMILES)	z-score
O=C1NCC2(CCN(CCc3ccccc3)CC2)O1	-0.174 and -0.0853
CN(C)CCC(c1ccccc1)c1ccccn1 (stereo not drawn)	-0.594 and -0.285 and 0.31
CC1(C)O[C@@H]2C[C@H]3[C@@H]4C[C@H](F)C5=CC(=O)C=C[C@]5(C)[C@@]4(F)[C@@H](O)C[C@]3(C)[C@]2(C(=O)CO)O1	0.469 and 1.67
CCOC(=O)O[C@]1(C(=O)OCCl)CC[C@H]2[C@@H]3CCC4=CC(=O)C=C[C@]4(C)[C@H]3[C@@H](O)C[C@@]21C	0.287
Nc1ccc(N=Nc2ccccc2)c(N)n1	0.473 and -0.21 and 1.1
C#C[C@]1(O)CC[C@H]2[C@@H]3CCc4cc(OC)ccc4[C@H]3CC[C@@]21C	0.807
O=C(CCCN1CCN(c2ccccn2)CC1)c1ccc(F)cc1	-0.169 and 0.0955 and 0.456
C[N+](C)(C)CCOC(N)=O	-1.06 and 1.01
CCO/C([O-])=N/c1c[n+](N2CCOCC2)no1	0.123 and -0.771
CNC1(C)C2CCC(C2)C1(C)C (stereo not drawn)	0.191 and -0.476
CC(=O)Oc1ccc(C(c2ccc(OC(C)=O)cc2)c2ccccn2)cc1	-0.124 and -0.26 and 0.348
COc1ccccc1OCC(O)CO (stereo not drawn)	-0.0145 and 0.521 and -0.435
NC[C@H](O)c1ccc(O)c(O)c1	-0.266 and 0.00809 and -1.27
CN(C)C(=O)Oc1cccc([N+](C)(C)C)c1	0.395 and -0.634
NC(N)=N/N=C/c1c(Cl)cccc1Cl	0.531 and 1.03
Cc1onc(-c2ccccc2)c1C(=O)N[C@@H]1C(=O)N2[C@@H]1SC(C)(C)[C@@H]2C(=O)O	-0.0856 and 0.018
